PubChem BioAssay
Calls of active or inactive are those of the source.

Tests used:
Albumin (Bos taurus) = Albumin (Bos taurus) (UniProt P02769); assay: bovine serum albumin binders on microarray, profiling panel, artefact control for SMM control protein annotation, biochemical, small-molecule microarray, Alexa647 label, 635/667 nm fluorescence (AID 1118); settings: BSA-A647 binding, fluorescence 635 nm, higher = more signal;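 also: score merges 667 nm emission intensity and signal-to-noise per printed compound spot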
Albumin (Bos taurus), sequence (P02769 whole entry, looked up): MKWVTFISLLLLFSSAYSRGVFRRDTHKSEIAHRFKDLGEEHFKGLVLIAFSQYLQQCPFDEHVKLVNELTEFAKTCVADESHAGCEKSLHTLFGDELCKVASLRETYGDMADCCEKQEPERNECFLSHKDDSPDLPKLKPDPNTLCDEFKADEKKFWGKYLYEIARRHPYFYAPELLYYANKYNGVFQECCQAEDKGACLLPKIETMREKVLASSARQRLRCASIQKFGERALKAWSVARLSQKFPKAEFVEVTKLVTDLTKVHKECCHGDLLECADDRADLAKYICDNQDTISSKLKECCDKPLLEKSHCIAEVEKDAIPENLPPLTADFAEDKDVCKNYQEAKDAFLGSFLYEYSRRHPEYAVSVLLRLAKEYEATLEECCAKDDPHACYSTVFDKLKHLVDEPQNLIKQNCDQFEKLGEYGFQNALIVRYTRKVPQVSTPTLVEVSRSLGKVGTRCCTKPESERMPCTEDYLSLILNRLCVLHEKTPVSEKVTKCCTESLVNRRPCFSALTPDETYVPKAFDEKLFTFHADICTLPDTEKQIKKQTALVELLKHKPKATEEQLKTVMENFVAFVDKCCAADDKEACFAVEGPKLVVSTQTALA

[1] = small-molecule microarray binders of probe aXIP, primary screen, biochemical, NeuroSMM set, 635/667 nm fluorescence (AID 1119); settings: higher = more signal, called active from +8 up or from −8 down;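 also: probe is the protein aXip251-270 applied at 1 µg/mL to compound-printed slides; binding of probe to printed compounds measured as 667 nm fluorescence plus signal to noise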
[2] = small-molecule binders of probe aNOTCH3, primary screen, biochemical, small-molecule microarray, 635/667 nm fluorescence (AID 1120); settings: higher = more signal;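 also: probe is a biotin-tagged antibody raised against NOTCH3 rather than NOTCH3 protein; score merges spot fluorescence near 667 nm with spot signal to noise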
[3] = small-molecule binders of probe aNOTCH2, primary screen, biochemical, small-molecule microarray, 635/667 nm fluorescence (AID 1121); settings: higher = more signal;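 also: score merges feature fluorescence read at 667 nm with its signal to noise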
[4] = biological target: Carbonic anhydrase 2 (Homo sapiens) (UniProt P00918); assay: CAII small-molecule binders, profiling panel, biochemical, small-molecule microarray, Alexa647-labelled CAII (AID 1122); settings: CAII-A647 binding fluorescence, higher = more signal
[5] = COS7 lysate on small-molecule microarray, probe aHis, 635 nm (AID 1123); settings: COS7 cell lysate, fluorescence, higher = more signal;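 also: z-score combines 667nm fluorescence intensity with signal-to-noise per printed compound spot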
[6] = compound binding in COS7 lysate, probe aLAP1, primary screen, cell lysate, small-molecule microarray (AID 1124); settings: probe aLAP1, fluorescence, higher = more signal;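 also: lysate comes from COS7 cells expressing LAP1 and is applied at 0.3 µg/mL; score merges spot fluorescence near 667 nm with signal-to-noise over triplicate slides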
Sam68 (KHDRBS1) = assay: Sam68 small-molecule binders, primary screen, biochemical, small-molecule microarray, 635 nm fluorescence (AID 1125); settings: small-molecule microarray binding, higher = more signal;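 also: score merges 667 nm channel intensity with signal to noise over triplicate slides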
[7] = test system: Chordin-like protein 2 (CHRDL2); assay: CHRDL2 small-molecule binders, primary screen, biochemical, small-molecule microarray, 635 nm fluorescence (AID 1126); settings: small-molecule microarray binding, fluorescence 635 nm; higher = more signal;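 also: printed compound slides probed with Chrdl2 protein at 4 µg/mL for 1 h at 4 C; score merges 667 nm emission intensity with signal to noise over three replicate slides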
[8] = biological target: Concanavalin-A (Canavalia ensiformis) (UniProt P02866); assay: ConA small-molecule binders, primary screen, artefact control for SMM control protein annotation, biochemical, small-molecule microarray, Alexa647 label, 635 nm (AID 1127); settings: ConA-A647 binding fluorescence, higher = more signal;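 also: z combines 667 nm emission intensity with signal-to-noise across three replicate slides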
Concanavalin-A (Canavalia ensiformis), sequence (P02866 whole entry, looked up): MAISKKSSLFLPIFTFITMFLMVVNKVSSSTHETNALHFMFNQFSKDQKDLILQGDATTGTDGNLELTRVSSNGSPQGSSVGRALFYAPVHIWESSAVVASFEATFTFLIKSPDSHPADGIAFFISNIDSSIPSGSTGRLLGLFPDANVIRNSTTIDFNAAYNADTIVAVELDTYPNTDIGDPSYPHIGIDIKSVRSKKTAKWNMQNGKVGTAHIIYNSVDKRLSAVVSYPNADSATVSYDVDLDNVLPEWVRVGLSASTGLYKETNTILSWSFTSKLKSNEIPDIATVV

[9] = anti-His antibody binders, primary screen, artefact control for SMM control protein annotation, biochemical, small-molecule microarray, 635 nm fluorescence (AID 1128); settings: anti-His Alexa647 antibody binding, higher = more signal;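 also: score merges feature fluorescence with signal-to-noise for each printed compound spot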
[10] = test system: Human papillomavirus type 1a E7 protein (residues 1-88); assay: HPV1a E7 small-molecule binders, primary screen, biochemical, small-molecule microarray, residues 1-88, 635 nm (AID 1129); settings: small-molecule microarray binding, fluorescence 635 nm; higher = more signal
[11] = biological target: Focal adhesion kinase 1 (Homo sapiens) (UniProt Q05397); assay: small-molecule microarray binders of FAK, primary screen, biochemical, 635/667 nm fluorescence, BSA, DTT (AID 1130); settings: PTK2 binding, 635 nm fluorescence, higher = more signal;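 also: composite of spot emission at 667 nm and signal to noise over triplicate slides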
Focal adhesion kinase 1 (Homo sapiens), sequence (Q05397 whole entry, looked up): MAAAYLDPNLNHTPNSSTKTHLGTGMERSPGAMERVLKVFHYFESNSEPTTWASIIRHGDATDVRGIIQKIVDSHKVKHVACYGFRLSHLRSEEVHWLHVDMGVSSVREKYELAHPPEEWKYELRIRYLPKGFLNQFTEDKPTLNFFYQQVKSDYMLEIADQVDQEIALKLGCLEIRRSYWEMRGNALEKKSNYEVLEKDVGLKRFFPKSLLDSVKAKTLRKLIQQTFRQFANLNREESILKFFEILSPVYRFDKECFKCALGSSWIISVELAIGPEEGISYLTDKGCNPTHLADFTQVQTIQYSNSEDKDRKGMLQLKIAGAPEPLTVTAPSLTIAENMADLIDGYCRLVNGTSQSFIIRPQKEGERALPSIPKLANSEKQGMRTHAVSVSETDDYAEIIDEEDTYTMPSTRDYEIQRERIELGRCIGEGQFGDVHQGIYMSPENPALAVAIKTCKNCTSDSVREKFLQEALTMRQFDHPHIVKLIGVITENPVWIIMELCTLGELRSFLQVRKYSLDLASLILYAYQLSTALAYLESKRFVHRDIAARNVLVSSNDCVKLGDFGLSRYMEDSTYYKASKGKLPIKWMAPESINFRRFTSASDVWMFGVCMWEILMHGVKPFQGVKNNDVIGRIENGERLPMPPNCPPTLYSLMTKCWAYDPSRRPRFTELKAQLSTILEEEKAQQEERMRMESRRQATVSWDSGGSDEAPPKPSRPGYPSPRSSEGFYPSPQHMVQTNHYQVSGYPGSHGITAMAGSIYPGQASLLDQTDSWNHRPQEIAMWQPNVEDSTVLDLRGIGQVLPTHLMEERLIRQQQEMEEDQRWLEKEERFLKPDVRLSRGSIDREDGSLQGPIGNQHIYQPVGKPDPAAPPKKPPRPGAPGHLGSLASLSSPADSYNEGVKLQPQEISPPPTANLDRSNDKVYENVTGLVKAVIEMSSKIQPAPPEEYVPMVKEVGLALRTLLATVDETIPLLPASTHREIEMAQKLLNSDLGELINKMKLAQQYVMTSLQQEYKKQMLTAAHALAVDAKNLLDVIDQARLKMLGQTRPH

[12] = test system: Fibrinogen (Alexa647-labelled); assay: fibrinogen binders on compound microarrays, profiling panel, artefact control for SMM control-protein annotation, biochemical, small-molecule microarray, 635/667 nm fluorescence (AID 1131); settings: fibrinogen-A647 binding fluorescence, higher = more signal;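 also: z-score merges 667 nm fluorescence with per-spot signal-to-noise over triplicate slides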
[13] = biological target: Follistatin (Homo sapiens) (UniProt P19883); assay: follistatin binders on small-molecule microarrays, primary screen, biochemical, small-molecule microarray, 635/667 nm fluorescence (AID 1132); settings: FST binding, 635 nm fluorescence, higher = more signal
Follistatin (Homo sapiens), sequence (P19883 whole entry, looked up): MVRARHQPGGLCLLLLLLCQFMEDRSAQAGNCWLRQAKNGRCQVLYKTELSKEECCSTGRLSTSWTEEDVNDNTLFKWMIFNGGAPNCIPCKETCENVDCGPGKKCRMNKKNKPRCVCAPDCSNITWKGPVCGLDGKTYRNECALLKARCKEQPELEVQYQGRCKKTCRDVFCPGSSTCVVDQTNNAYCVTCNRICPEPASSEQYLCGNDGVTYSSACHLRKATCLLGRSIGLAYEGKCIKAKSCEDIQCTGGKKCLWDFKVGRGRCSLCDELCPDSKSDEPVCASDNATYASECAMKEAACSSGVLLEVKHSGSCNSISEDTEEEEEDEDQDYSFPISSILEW

[14] = biological target: Fibroblast growth factor 2 (Homo sapiens) (UniProt P09038); assay: FGF2 binders on small-molecule microarrays, primary screen, biochemical, small-molecule microarray, 635/667 nm fluorescence (AID 1133); settings: small-molecule microarray binding, FGF2, fluorescence 635/667; higher = more signal
Fibroblast growth factor 2 (Homo sapiens), sequence (P09038 whole entry, looked up): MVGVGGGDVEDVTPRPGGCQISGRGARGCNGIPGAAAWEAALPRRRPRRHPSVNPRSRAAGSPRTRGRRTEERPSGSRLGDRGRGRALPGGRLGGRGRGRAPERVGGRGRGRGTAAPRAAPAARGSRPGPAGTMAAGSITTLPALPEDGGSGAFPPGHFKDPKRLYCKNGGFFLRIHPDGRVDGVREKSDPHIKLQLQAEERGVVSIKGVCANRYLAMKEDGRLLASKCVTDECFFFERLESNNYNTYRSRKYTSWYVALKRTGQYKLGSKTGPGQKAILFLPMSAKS

[15] = mitochondrial membrane potential change in A549 cells, profiling panel, cell-based, JC-1 fluorescence, basal, 24 h, 100 nL (AID 1138); settings: higher = more signal;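 also: A549 lung adenocarcinoma cells under basal conditions with no added stimulus; test concentration not given here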
Lefty1 = Lefty1 binders on small-molecule microarrays, primary screen, biochemical, small-molecule microarray, 635/667 nm fluorescence (AID 1139); settings: small-molecule microarray binding, fluorescence 635/667; higher = more signal
[16] = test system: wheat germ agglutinin (Triticum aestivum), Alexa647-labelled; assay: wheat germ agglutinin binders on compound microarrays, profiling panel, artefact control for SMM control-protein annotation, biochemical, small-molecule microarray, 635/667 nm fluorescence (AID 1140); settings: WGA-A647 binding, 635 nm fluorescence, higher = more signal;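 also: score merges 667 nm feature emission with signal to noise over triplicate slides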
[17] = biological target: Luciferin 4-monooxygenase (Photinus pyralis) (UniProt P08659); assay: firefly luciferase enzyme inhibitors, primary screen, biochemical, luminescence, purified enzyme, 2006 set (AID 1141); settings: SteadyGlo luminescence, 30 min, higher = more signal, called active from +8 up or from −8 down;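 also: cell-free assay with purified firefly luciferase at 100 ng per well in PBS; test concentration not given here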
Luciferin 4-monooxygenase (Photinus pyralis), sequence (P08659 whole entry, looked up): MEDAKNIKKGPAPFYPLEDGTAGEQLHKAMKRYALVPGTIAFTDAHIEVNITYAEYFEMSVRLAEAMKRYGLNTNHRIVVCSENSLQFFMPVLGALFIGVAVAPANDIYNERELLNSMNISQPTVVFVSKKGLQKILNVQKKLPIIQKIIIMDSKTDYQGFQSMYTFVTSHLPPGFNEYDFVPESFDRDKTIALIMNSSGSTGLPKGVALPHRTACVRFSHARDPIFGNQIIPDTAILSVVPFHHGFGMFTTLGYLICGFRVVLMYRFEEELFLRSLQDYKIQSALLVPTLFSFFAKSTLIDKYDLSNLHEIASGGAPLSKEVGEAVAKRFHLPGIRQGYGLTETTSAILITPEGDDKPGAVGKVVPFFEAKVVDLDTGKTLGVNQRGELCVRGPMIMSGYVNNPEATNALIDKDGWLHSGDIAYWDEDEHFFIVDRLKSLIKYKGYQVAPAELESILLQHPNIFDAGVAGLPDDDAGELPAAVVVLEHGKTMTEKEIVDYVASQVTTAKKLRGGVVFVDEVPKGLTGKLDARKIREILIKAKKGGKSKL

Row | Structure (SMILES) | composite z-score (Albumin (Bos taurus)) | composite Z-score [1] | composite z-score [2] | composite z-score [3] | composite z-score [4] | composite z-score [5] | composite z-score [6] | composite z-score (Sam68 (KHDRBS1)) | composite z-score [7] | composite z-score [8] | composite z-score [9] | composite z-score [10] | composite z-score [11] | composite z-score [12] | composite z-score [13] | composite z-score [14] | z-score [15] | composite z-score (Lefty1) | composite z-score [16] | z-score [17]
1 | COC(=O)[C@]1(Cc2ccccc2CN=[N+]=[N-])N=C(c2ccc(OCCCO)cc2)O[C@@H]1c1ccccc1 | -0.312 | 0.667 (inactive) | -0.122 | -0.0194 | 0.563 | 0.243 | -0.779 | -0.776 | -0.928 | 0.694 | 0.652 | -1.81 | -0.435 | 0.0713 | -0.562 | -0.782 | -0.0525 | -0.429 | 0.441 | -1.02 (inactive)
2 | C=CCC(OC(C)=O)[C@@H]1[C@@H](N(Cc2cc3ccccc3o2)C(=O)Cc2ccc(OC)cc2)c2cc(OCCCO)ccc2N1C(=O)c1ccc(-c2ccccc2)cc1 (stereo not given in full) | 0.0023 | -0.287 (inactive) | 0.111 | 0.0098 | -0.137 | -0.338 | -0.0843 | -0.494 | 0.224 | -1.15 | -0.316 | -0.313 | 0.107 | -0.203 | 0.352 | 0.133 | 0.94 | -0.492 | -0.272 | -0.52 (inactive)
3 | COc1ccc(C#Cc2ccc3c(c2)[C@]2(C(=O)N3)[C@H](c3ccc(OCCO)cc3)N3[C@H](c4ccccc4)[C@H](c4ccccc4)OC(=O)[C@H]3[C@@H]2C(=O)N2CCN(c3ncccn3)CC2)cc1 | 0.716 | -0.912 (inactive) | -0.156 | -0.157 | 0.39 | 0.873 | 0.324 | 0.514 | -0.233 | 1.04 | 0.197 | 0.816 | 0.0451 | 0.771 | 1.01 | 0.0495 | -1.38 | 0.305 | 0.776 | 0.713 (inactive)
4 | C[N+](C)(C)CCCC[C@@H]1NC(=O)[C@H]2C[C@@H](C(=O)NCCCCCCN)[C@@H](c3cccc(OCCO)c3)N2C1=O | 0.149 | 0.514 (inactive) | 0.536 | 0.198 | 0.752 | 2.07 | 1.04 | 1.3 | 0.886 | 0.936 | 0.711 | 1.21 | 0.209 | 0.704 | 1.4 | 1.51 | -0.798 | 1.67 | 1.13 | 0.815 (inactive)
5 | CN1C(=O)C2C=CC(C(O)C3CCCCC3)N(N(c3ccccc3)c3ccccc3)C2C1=O (stereo not given) | -0.0103 | 0.54 (inactive) | 0.367 | 0.232 | 0.72 | 2.56 | 1.21 | -0.864 | -1.04 | -1.27 | -0.392 | -1.14 | 0.0064 | -0.702 | -0.885 | -0.732 | 0.131 | -1.6 | 0.517 | 0.135 (inactive)
6 | CC(C)(C)OC(=O)CC[C@]1(C(=O)O)COC(c2ccc(OCCCO)cc2)=N1 | 0.374 | -0.0004 (inactive) | 0.102 | -0.0966 | 0.803 | 1.11 | -0.156 | -1.05 | -1.92 | 0.135 | 0.541 | -0.173 | -0.108 | 0.68 | -0.747 | -1.23 | 0.352 | -0.552 | 0.62 | -0.306 (inactive)
7 | COc1cc2c(cc1OC)CN(C(=O)[C@@H]1[C@H]3C(=O)O[C@H](c4ccccc4)[C@H](c4ccccc4)N3[C@H](c3ccc(O)cc3)[C@@]13C(=O)Nc1ccc(C#CCNC(N)=O)cc13)CC2 | 0.0738 | 0.507 (inactive) | 0.114 | -0.182 | -0.0348 | 0.276 | 1.06 | 0.425 | 0.498 | 0.826 | 0.474 | 0.69 | 0.484 | 0.43 | 1.29 | 0.302 | -0.876 | 0.837 | 0.607 | 0.696 (inactive)
8 | CC1(C)[C@@H]2CC(C(O)C3C=CC4C(=O)N(c5ccccc5)C(=O)C4N3Nc3ccccc3F)=C[C@@H]1C2 (stereo not given in full) | 0.844 | 0.0252 (inactive) | 0.272 | -0.229 | 0.571 | 2.66 | 0.405 | 1.29 | 0.0364 | 1.09 | 1.41 | 1.2 | 0.218 | 0.938 | 0.876 | 1.26 | -0.136 | 0.655 | 0.392 | 0.905 (inactive)
9 | O=C1N(CCS(=O)(=O)c2ccccc2)c2ccccc2[C@H]2OC(c3ccc(OCCCO)cc3)=N[C@@]12CCS(=O)(=O)c1ccccc1 | -1.18 | 1.11 (inactive) | 0.674 | 0.445 | 0.352 | 2.82 | 0.226 | 1.29 | 1.07 | 1.16 | 3.19 | 1.21 | 0.634 | 0.943 | 1.42 | 1.74 | -1.23 | 0.589 | 0.816 | -3.3 (inactive)
10 | O=C1c2ccccc2C(=O)C2CC([C@H]3Oc4ccccc4S(=O)(=O)N4CCC[C@@H]34)=CCC12 (stereo not given in full) | 0.793 | 0.251 (inactive) | -0.122 | -0.117 | -0.241 | -0.296 | -0.363 | -0.557 | 0.139 | -1 | -0.0332 | 0.101 | 0.867 | 0.788 | -0.0849 | 0.189 | -0.309 | -0.02 | 0.47 | -0.759 (inactive)
11 | COCCOC(=O)N1C(=O)[C@@]2(c3cc(C#CCNC(N)=O)ccc31)[C@H](C(N)=O)[C@H]1C(=O)O[C@H](c3ccccc3)[C@H](c3ccccc3)N1[C@@H]2c1ccc(OCCO)cc1 | -0.217 | 0.462 (inactive) | 0.276 | -0.0979 | 0.52 | 0.475 | 0.53 | 0.815 | 1.03 | 1.09 | -0.224 | 1.03 | 0.199 | 0.609 | 1.48 | 1.26 | -2.25 | 1.46 | 0.121 | -1.8 (inactive)
